Assay outcomes deposited in PubChem by several laboratories.
CCHF vOTU inh-1: CCHFV vOTU protease inhibitors, primary screen, biochemical, Pep-AMC substrate, fluorescence; actives 0.55% (n = 370,000); AID 651958, 2012; inhibition, % at 11.5 µM
RN4220 kill: growth inhibition of S. aureus RN4220, primary screen, OD600; actives 0.33% (n = 330,000); inhibition, % (test concentration not listed); 16 h; in the data active = inhibition above about 85%
PfHsp40 rescue: rescue of yeast from PfHsp40 toxicity, primary screen, S. cerevisiae, ATP luminescence. growth rescue, % at 12.5 µM. AID 504582, 2011. S. cerevisiae expressing PfHsp40, growth rescue. actives 0.68% (n = 340,000); in the data active = growth rescue above about 28%, passing the limit was not always enough; inconclusive = no clear call, values can overlap the other calls;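 also: yeast W303a lacking pdr1 and pdr3 grown in galactose medium; growth measured after three days at 30 °C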
Sa ugtP lethal: growth inhibition of ugtP-null S. aureus, primary screen, RN4220 ugtP deletion, OD600; 16 h; growth inhibition, % (concentration not given with the values); actives 0.54% (n = 330,000); AID 1259309, 2017; in the data active = growth inhibition above about 68%
BJeLR viability: MLPCN primary cell-based screen for lethality selective to Ras in HRASV12 cells; BJeLR (HRASV12) viability, CellTiter-Glo ATP luminescence, 48 h; inhibition, % (test concentration not listed); actives 0.17% (n = 300,000); AID 1554, 2009; in the data active = inhibition above about 50%; inconclusive = no clear call, values can overlap the other calls
CCHF vOTU inh-2: CCHFV vOTU protease inhibitors, confirmation, biochemical, Pep-AMC substrate, fluorescence; inhibition, % at 11.5 µM; actives 17% (n = 1,900); shares compounds with CCHF vOTU inh-1; Recombinant CCHFV vOTU
Numbers stand for hits; . = inactive; ? = inconclusive; / = not tested or not shown; ! = a repeat was not active. In the library only some 1.6% were active in any assay of this set; here they are far more common. Rule as the data show it, unless noted: active = inhibition above about 30%; inactive = the rest.

SMILES	CCHF vOTU inh-1	RN4220 kill	PfHsp40 rescue	Sa ugtP lethal	BJeLR viability	CCHF vOTU inh-2
Clc1ccc(C2C3CN(CC4CCCCC4)C(c4ccccc4)C34CC2(c2ccccc2)C4)cn1 (stereo not drawn)	/	.	/	.	/	/
COc1cccc(/C=C/C(=O)c2c(O)cc(C)oc2=O)c1O	.	.	.	.	.	/
COc1ccc(C=NN2CCN(c3ccc(Cl)cc3)CC2)cc1	/	.	/	.	/	/
Cc1ccc(S(=O)(=O)Nc2ccc3cc([N+](=O)[O-])ccc3c2[N+](=O)[O-])cc1	31	.	352	.	/	.
O=C(CNc1cccc2ccccc12)N/N=C/C(Br)=C/c1ccccc1	82	/	.	/	.	.
O=C(CC=NOCc1ccc([N+](=O)[O-])cc1)Nc1ccccc1	/	.	/	.	/	/
Cc1cccc(CS(=O)(=O)c2ncc(Cl)c(C(=O)Nc3c(C)cccc3C)n2)c1	.	/	.	/	.	/
O=C(/C=C/c1ccc([N+](=O)[O-])s1)N1CCCCC1	32	.	.	.	.	32
O=C(/C=C/c1ccco1)Nc1scc(-c2ccccc2)c1C(=O)O	.	.	.	.	.	/
O=S(OCCN1CCCC1)C(c1ccccc1)c1ccccc1 (stereo not drawn)	.	.	.	.	/	/
Cc1cccc(Nc2nc(N)c([N+](=O)[O-])c(N3CCCC(C)C3)n2)c1 (stereo not drawn)	31	.	166	.	.	.
O=C1c2ccccc2C(=O)c2c(/C=C/N3CCCCC3)ccnc21	30	/	?	/	/	52
COc1cccc(C2=Nc3cccc4cccc(c34)N2)c1	30	.	.	.	.	.
Cc1nnc(N/N=C/c2cc([N+](=O)[O-])c(N3CCC(C)CC3)cc2N2CCC(C)CC2)n1N	96	/	.	/	.	.
CCOC(=O)c1cc2c(=Cc3ccc(N(C)C)cc3)c3ccccc3n2[n+]1C	97	/	284	/	/	79
COC(=O)N1CCCCC1c1cc(C(=O)NCc2ccc(Cl)c(Cl)c2)no1 (stereo not drawn)	.	/	/	/	/	/
O=C(C[C@@H]1C/C=C/CCCC(=O)O[C@H](c2ccccc2)CNC1=O)N[C@H](CO)Cc1ccccc1	31	/	.	/	/	.
CC1=C(/C=C/C(C)=C/C=C/C(C)=C/C(=O)Nc2ccc(O)cc2)C(C)(C)CCC1	34!	/	.	/	/	.
CN1CC[C@@]2(C)c3cc(O)ccc3N(C)[C@@H]12	40!	/	.	/	/	.
CN(C)c1ccc(/C=C(/C#N)C(=O)NCc2ccccc2)o1	32	.	.	.	.	.
C=CCCC(Cc1ccc(F)cc1)C(=O)OCC(C)NC(=O)C(CC=C)CC(=O)NC(CO)Cc1ccccc1 (stereo not drawn)	/	.	/	.	/	/
CCc1ccc([C@@H]2C[C@H]3[C@@H](CN2S(=O)(=O)c2ccc(C)cc2)C(=O)C[C@@H](c2ccc(C)cc2)N3S(=O)(=O)c2ccc(C)cc2)cc1	34	/	/	/	/	.
CCOc1ccc2nc(NC(=O)c3ccco3)sc2c1	.	.	.	.	.	/
O=C(/C=C/c1ccc([N+](=O)[O-])s1)N1CCCC1	.	.	.	.	.	/
Cc1ccc(S(=O)(=O)N2[C@@H](c3ccc(C(C)(C)C)cc3)C(C(=O)O)=CC[C@H]2c2cccc(Cl)c2)cc1	38	.	.	.	/	.
SMILES	CCHF vOTU inh-1	RN4220 kill	PfHsp40 rescue	Sa ugtP lethal	BJeLR viability	CCHF vOTU inh-2
O=C(CCN1C(=O)/C(=C/c2cccs2)SC1=S)Nc1ccc(C(=O)O)c(O)c1	32	.	.	.	.	.
CCN(CC(=O)NCc1cccs1)C(=O)CCCOc1ccc(C(C)(C)C)cc1	31	.	.	.	/	.
CC1(C)CC(=O)CC(=NNC(=O)CCc2ccc(S(=O)(=O)N3CCOCC3)cc2)C1	/	.	/	.	/	/
CCc1nnc(N/N=C/c2ccc(N3CCC(C)CC3)c([N+](=O)[O-])c2)n1N	88	/	.	/	.	.
O=C(CCN1C(=O)/C(=C/c2cccs2)SC1=S)Nc1ccc(O)cc1	.	.	.	.	.	/
CC(C)c1[nH]nc2c1C(c1cccc(C(F)(F)F)c1)N(c1ccccc1)C2=O (stereo not drawn)	34	/	/	/	/	.
CCOC(=O)c1sc2nc3c(SCCC#N)cc(C(=O)c4cc(F)ccc4O)cn3c(=O)c2c1C	.	.	.	.	.	/
COc1ccccc1N=Nc1ccc(O)c2ncccc12	.	.	.	.	.	/
O=C(C[n+]1cccc(C(=O)NN=Cc2cccc([N+](=O)[O-])c2)c1)c1ccccc1	/	.	/	.	/	/
CC(=NNS(C)(=O)=O)c1ccc2ccccc2c1	/	.	/	.	/	/
CN1CCN(S(=O)(=O)c2cccc(C(=O)N(Cc3nnc(-c4ccc(Cl)cc4)o3)C3CC3)c2)CC1	34	.	.	.	.	.
Cc1ccc(C(O)c2ncc(-c3ccc(F)cc3)[nH]2)c(C)c1 (stereo not drawn)	31	/	/	/	/	.
Oc1ccc(NCc2ccccc2OCc2ccccc2)cc1	51	.	.	.	.	.
C[C@@H]1CCCCO[C@H](CN(C)C(=O)CCC(F)(F)F)[C@@H](C)CN([C@H](C)CO)C(=O)c2cc(NC(=O)c3ccncc3)ccc2O1	.	/	/	/	/	/
O=C(CCN1C(=O)/C(=C\C=C\c2ccccc2)SC1=S)Nc1cccc(C(=O)O)c1	33	.	.	.	.	.
Cc1ccc(S(=O)(=O)N2[C@@H](c3ccc(Br)cc3)C(C(=O)O)=CC[C@H]2c2ccc(Cl)c(Cl)c2)cc1	32	.	.	.	/	.
CCC1Sc2ccc(S(=O)(=O)Nc3ccc(OC)c(OC)c3)cc2NC1=O (stereo not drawn)	.	.	.	.	.	/
COc1ccc2c(c1)NP(=S)(c1ccccc1)N2C (stereo not drawn)	38	.	.	.	/	.
O=C(O)C1=CC(c2csc3ccccc23)CC(OCCCCO)O1 (stereo not drawn)	/	.	/	.	/	/
CC(=O)Oc1ccc(-c2csc(Nc3ccccn3)n2)cc1	42	/	/	/	/	.
O=C(CSCc1ccccc1)NN=Cc1cc2c(cc1Br)OCO2	/	.	/	.	/	/
Cc1ccccc1C=NNC(=O)c1ccc(Cn2cccn2)o1	/	.	/	.	/	/
CC(=O)N1CCc2cc(Br)cc(S(=O)(=O)N3CCN(c4ccccn4)CC3)c21	.	.	.	.	.	/
CCN1C(=O)C2C(c3ccc(-c4ccc(Cl)c(Cl)c4)c(OC)c3)N3CCC[C@@]3(C(=O)OC)C2C1=O (stereo partly drawn)	/	.	/	.	/	/
COc1ccccc1CC(=O)Nc1ccc(S(=O)(=O)N2CCN(C)CC2)cc1	40	.	.	.	.	.
